In a collection of fitness landscapes (doi:10.1038/s41467-024-54723-y):
Over roughly 18,000 sequences, “TetR repression strength (sort-seq, GFP reporter)” has its median near 0.23; the highest 2% begin near 0.68. The entries come from a sample that favours the highest values as a whole.

Each sequence was assayed against TetR (class B, Tn10) (UniProt P04483) (assay: TetR repression strength (sort-seq, GFP reporter) (relative to tetO2 = 1); higher = stronger repression). Settings: E. coli.
Sequence of TetR (class B, Tn10) (P04483 whole entry): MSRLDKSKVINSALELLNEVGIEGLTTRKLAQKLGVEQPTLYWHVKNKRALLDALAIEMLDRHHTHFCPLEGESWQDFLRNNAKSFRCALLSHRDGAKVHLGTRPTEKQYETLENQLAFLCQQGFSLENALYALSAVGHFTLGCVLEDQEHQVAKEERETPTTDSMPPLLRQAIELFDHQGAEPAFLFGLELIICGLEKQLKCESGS
Method in brief: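 In LB with 50 µg/mL chloramphenicol, E. coli SIG10-MAX holding a low-copy library with eight randomized operator positions between a constitutive promoter and sfGFP, plus constitutive TetR, grew for 5 h at 37 °C. FACS then sorted 10^6 cells into 13 fluorescence bins for Illumina sequencing of each bin. Repression strength equals the top bin index plus one less the read-weighted mean bin, normalized to the unaltered operator. Values from three independent transformations were averaged when reads were ≥30 in every replicate and the CV was ≤0.5.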
TCCCCTTAAGTGGTAGAGA showed a TetR repression strength of 0.201.
TCCCGGCTAGTAGCAGAGA showed a TetR repression strength of 0.0201.
Sequence TCCCTATTAGTAATTGAGA has a TetR repression strength of 0.416.
In the case of TCCCGAGTAGTGGAGGAGA, the TetR repression strength was 0.155.
Work on TCCCTGGAAGTGGGGGAGA yielded a TetR repression strength of 0.208.
With TCCCGGGCAGTCTGGGAGA the TetR repression strength was 1.2.
TCCCGAAGAGTCTTAGAGA was tested, and the TetR repression strength was 0.279.
For TCCCTGGTAGTGAGAGAGA, the TetR repression strength was 0.326.
With TCCCGGGTAGTCTGAGAGA the TetR repression strength was 0.147.
TCCCAAAAAGTTCCGGAGA showed a TetR repression strength of 0.0327.
For TCCCCGTTAGTTTTAGAGA, the TetR repression strength was 0.25.
In the case of TCCCCGAGAGTGCTGGAGA, the TetR repression strength was 0.252.
With TCCCGTCGAGTGAGAGAGA the TetR repression strength was 0.396.
In the case of TCCCAATCAGTAACTGAGA, the TetR repression strength was 0.278.
For TCCCATGTAGTCCTGGAGA, the TetR repression strength was 0.341.
Sequence TCCCGTCAAGTAATAGAGA has a TetR repression strength of 0.331.
In the case of TCCCGAGCAGTGGCAGAGA, the TetR repression strength was 0.286.
In the case of TCCCGTTTAGTAGTTGAGA, the TetR repression strength was 0.028.
TCCCGTCCAGTGCTTGAGA showed a TetR repression strength of 0.915.
Sequence TCCCGACTAGTGATAGAGA has a TetR repression strength of 0.632.
Work on TCCCTAGTAGTGTGGGAGA yielded a TetR repression strength of 0.216.
TCCCAAGCAGTGACAGAGA was tested, and the TetR repression strength was 0.432.
In the case of TCCCGCGGAGTGACGGAGA, the TetR repression strength was 0.38.
TCCCGATCAGTAGACGAGA was tested, and the TetR repression strength was 0.237.
Work on TCCCTTTCAGTGATTGAGA yielded a TetR repression strength of 0.713.
Work on TCCCCCGGAGTACGTGAGA yielded a TetR repression strength of 0.187.
TCCCTAGTAGTTGTTGAGA showed a TetR repression strength of 0.308.
Work on TCCCGGGGAGTTAATGAGA yielded a TetR repression strength of 0.944.
Sequence TCCCGCTAAGTGCTAGAGA has a TetR repression strength of 0.36.
With TCCCCTGCAGTATGAGAGA the TetR repression strength was 0.855.
Work on TCCCCATAAGTGATAGAGA yielded a TetR repression strength of 0.522.
TCCCTATCAGTGATGGAGA showed a TetR repression strength of 0.999.
Sequence TCCCAGGTAGTCGGCGAGA has a TetR repression strength of 0.113.
TCCCGAACAGTGGGAGAGA was tested, and the TetR repression strength was 0.231.
With TCCCCAGTAGTAGTGGAGA the TetR repression strength was 0.246.
Sequence TCCCAAGAAGTAGGTGAGA has a TetR repression strength of 0.23.
TCCCCTCTAGTGTTTGAGA was tested, and the TetR repression strength was 0.945.
Sequence TCCCTACCAGTCGCGGAGA has a TetR repression strength of 0.967.
For TCCCTGCTAGTGATAGAGA, the TetR repression strength was 0.638.
TCCCGAATAGTGAGGGAGA was tested, and the TetR repression strength was 0.127.
For TCCCAGTCAGTGGCGGAGA, the TetR repression strength was 0.205.
Sequence TCCCAGGGAGTACTCGAGA has a TetR repression strength of 0.275.
TCCCAAGAAGTTGCGGAGA showed a TetR repression strength of 0.21.
Sequence TCCCGAACAGTGGGGGAGA has a TetR repression strength of 0.367.
TCCCGCGGAGTGGCGGAGA was tested, and the TetR repression strength was 0.119.
Work on TCCCTTGGAGTCGGGGAGA yielded a TetR repression strength of 0.319.
TCCCCAACAGTCTTGGAGA was tested, and the TetR repression strength was 0.692.
With TCCCTCCTAGTGTGGGAGA the TetR repression strength was 0.194.
With TCCCGGAAAGTCACAGAGA the TetR repression strength was 0.108.
TCCCTTTGAGTTTTTGAGA showed a TetR repression strength of 0.506.
TCCCAGCAAGTAGGGGAGA was tested, and the TetR repression strength was 0.289.
Sequence TCCCGTCAAGTGGCCGAGA has a TetR repression strength of 0.152.
Work on TCCCTGTTAGTTAGAGAGA yielded a TetR repression strength of 0.452.
Work on TCCCGATTAGTCTTTGAGA yielded a TetR repression strength of 0.0932.
TCCCGGGCAGTACACGAGA was tested, and the TetR repression strength was 0.318.
TCCCTAGTAGTAGCTGAGA gave a TetR repression strength of 0.307.
TCCCGCGTAGTAGGAGAGA showed a TetR repression strength of 0.691.
TCCCTTGAAGTCATTGAGA was tested, and the TetR repression strength was 1.05.
TCCCTTAAAGTATGCGAGA was tested, and the TetR repression strength was 0.238.
TCCCCAGTAGTTTGCGAGA gave a TetR repression strength of 0.202.
TCCCATACAGTGAGTGAGA showed a TetR repression strength of 0.176.
Sequence TCCCCCGTAGTGGGAGAGA has a TetR repression strength of 0.312.
Work on TCCCTTAGAGTGGTAGAGA yielded a TetR repression strength of 0.695.
TCCCAACAAGTGAATGAGA gave a TetR repression strength of 0.336.
TCCCTTTGAGTATGGGAGA gave a TetR repression strength of 0.0551.
For TCCCTTTGAGTCTATGAGA, the TetR repression strength was 0.804.
TCCCCACTAGTTAAGGAGA was tested, and the TetR repression strength was 0.225.
In the case of TCCCCTTTAGTTGTAGAGA, the TetR repression strength was 0.246.
TCCCATCCAGTGGGGGAGA showed a TetR repression strength of 0.175.
TCCCAGTCAGTTTGCGAGA was tested, and the TetR repression strength was 0.167.
Sequence TCCCTCCCAGTCTAGGAGA has a TetR repression strength of 0.263.
With TCCCTTAAAGTGCTCGAGA the TetR repression strength was 0.747.
Work on TCCCGTGTAGTTGCAGAGA yielded a TetR repression strength of 0.976.
TCCCTTGTAGTGAATGAGA showed a TetR repression strength of 0.277.
TCCCTATCAGTTCTTGAGA showed a TetR repression strength of 0.539.
TCCCAGTGAGTGCGCGAGA showed a TetR repression strength of 0.286.
For TCCCGTGCAGTCATTGAGA, the TetR repression strength was 0.276.
TCCCTCTGAGTCGAAGAGA gave a TetR repression strength of 0.0537.
Sequence TCCCATAAAGTGCTCGAGA has a TetR repression strength of 0.225.
In the case of TCCCTATTAGTGGTGGAGA, the TetR repression strength was 0.0415.
Sequence TCCCGTACAGTGTTAGAGA has a TetR repression strength of 0.284.
TCCCTATCAGTGAGGGAGA was tested, and the TetR repression strength was 0.5.
TCCCGGTTAGTCGTTGAGA showed a TetR repression strength of 0.225.
Work on TCCCGACCAGTATGCGAGA yielded a TetR repression strength of 0.0346.
TCCCGGTGAGTAAACGAGA gave a TetR repression strength of 0.0592.
TCCCCTTCAGTGGAGGAGA was tested, and the TetR repression strength was 0.65.
With TCCCGCCTAGTCACTGAGA the TetR repression strength was 0.682.
For TCCCCTCGAGTGTTTGAGA, the TetR repression strength was 0.92.
TCCCTTTGAGTATGCGAGA showed a TetR repression strength of 0.127.
In the case of TCCCTCTTAGTAAAAGAGA, the TetR repression strength was 0.342.
With TCCCATTCAGTCAATGAGA the TetR repression strength was 0.457.
TCCCTCTTAGTTTGCGAGA showed a TetR repression strength of 0.796.
TCCCGTGCAGTTGCAGAGA showed a TetR repression strength of 0.376.
For TCCCCTGCAGTGGCTGAGA, the TetR repression strength was 0.205.
For TCCCCGTTAGTGTCGGAGA, the TetR repression strength was 0.137.
Work on TCCCTCTCAGTACTAGAGA yielded a TetR repression strength of 0.283.
Sequence TCCCAGCAAGTATGCGAGA has a TetR repression strength of 0.282.
TCCCTACCAGTCGGAGAGA showed a TetR repression strength of 0.278.
TCCCGACGAGTCGACGAGA gave a TetR repression strength of 0.178.
Sequence TCCCGTCGAGTCCCGGAGA has a TetR repression strength of 0.402.
With TCCCTAGTAGTTGTGGAGA the TetR repression strength was 0.283.
TCCCTAGCAGTGATAGAGA gave a TetR repression strength of 0.858.
TCCCTGAGAGTCGTGGAGA gave a TetR repression strength of 0.239.
TCCCCTAGAGTGCGCGAGA was tested, and the TetR repression strength was 0.901.
TCCCGCGTAGTAGGGGAGA showed a TetR repression strength of 0.425.
In the case of TCCCGTAGAGTGTACGAGA, the TetR repression strength was 0.175.
Sequence TCCCAATCAGTGAAAGAGA has a TetR repression strength of 0.686.
For TCCCTCGTAGTCTGCGAGA, the TetR repression strength was 0.447.
Work on TCCCGCGTAGTCCGCGAGA yielded a TetR repression strength of 0.172.
TCCCGTTAAGTTGCTGAGA gave a TetR repression strength of 0.517.
Work on TCCCTGTGAGTTGGGGAGA yielded a TetR repression strength of 0.189.
Sequence TCCCAACGAGTCGACGAGA has a TetR repression strength of 0.696.
With TCCCGTAAAGTTCCGGAGA the TetR repression strength was 0.38.
In the case of TCCCAATCAGTGACAGAGA, the TetR repression strength was 0.723.
With TCCCTATCAGTCAAAGAGA the TetR repression strength was 0.636.
Work on TCCCCACGAGTGAGGGAGA yielded a TetR repression strength of 0.217.
Work on TCCCCAGCAGTGAGGGAGA yielded a TetR repression strength of 0.0743.
TCCCGTCTAGTTCTAGAGA was tested, and the TetR repression strength was 0.36.
TCCCGGTAAGTCAAGGAGA showed a TetR repression strength of 0.397.
For TCCCGGGGAGTTAGGGAGA, the TetR repression strength was 0.346.
Sequence TCCCTTGTAGTCATGGAGA has a TetR repression strength of 0.687.
With TCCCTAACAGTGAATGAGA the TetR repression strength was 0.46.
In the case of TCCCCCGGAGTTTATGAGA, the TetR repression strength was 0.801.
For TCCCTGTGAGTGATAGAGA, the TetR repression strength was 0.456.
TCCCACTTAGTGACAGAGA was tested, and the TetR repression strength was 0.396.
TCCCTATCAGTTTTCGAGA showed a TetR repression strength of 0.523.
TCCCGTTCAGTACGCGAGA gave a TetR repression strength of 0.912.
TCCCTAGTAGTTAGGGAGA gave a TetR repression strength of 0.192.
TCCCAGTTAGTAATTGAGA was tested, and the TetR repression strength was 0.0467.
TCCCAGTGAGTCTTTGAGA was tested, and the TetR repression strength was 0.339.
